Only some compounds are listed: those with a hit (about 9.5% of all), similar ones and a draw of the others.
Tau fluor cs: counter-screen for tau fibril formation inhibitors; tau K18 P301L Alexa594 fluorescence, heparin fibrillization; Potency, µM (series often up to 57.7 µM), inactives show at the top dose activity change, negative = decrease; 0.93% of 280,000 active; AID 1463; also: nearly all actives have a fitted effect of over 55% in size
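Human K18 P301L tau (15 uM unlabeled plus 0.24 uM Alexa 594-labeled, final) in 100 mM sodium acetate pH 7 was mixed with compound and 20 uM heparin and incubated 6 hr at 37 C.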
HPGD inh: blocks human HPGD enzyme activity; purified HPGD, NADH fluorescence kinetic, PGE2 substrate; AID 894; Potency, µM, without a hit: at the highest dose activity change, negative = inhibition, most hits filed as inhibitors; P15428; 4.3% of 150,000 active; active = well fitted inhibition curve with a large enough effect, not every such curve was filed as active; inconclusive = small, poorly fitted or top-dose-only effect, or another doubt; inactive = no such curve, though single readings can be large or run the other way
Target sequence (P15428 whole entry, looked up): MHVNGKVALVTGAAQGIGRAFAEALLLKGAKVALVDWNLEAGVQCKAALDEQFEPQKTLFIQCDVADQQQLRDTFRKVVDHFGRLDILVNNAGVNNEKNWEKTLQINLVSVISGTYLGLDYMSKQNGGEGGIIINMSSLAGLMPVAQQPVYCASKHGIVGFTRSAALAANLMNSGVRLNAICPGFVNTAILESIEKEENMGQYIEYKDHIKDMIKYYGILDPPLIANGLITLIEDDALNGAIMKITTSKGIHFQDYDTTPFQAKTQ
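20 nM HPGD preincubated 15 min at room temperature with compound in 50 mM Tris-HCl pH 8, 0.01% Tween 20. Started with 1 mM NAD+ and 30 uM prostaglandin E2; NADH fluorescence (360/450 nm) read 5 times over 30-s intervals, last minus first.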
NPSR antagonist: neuropeptide S receptor (human) antagonism, cAMP; Q6W5P4; CHO-NPSR cells, cAMP TR-FRET, antagonist mode; Potency, µM (titrated, usually from 38.3 µM), for inactives: at the top dose activity change, negative = inhibition, actives largely listed as inhibitors; 1% of 220,000 active; AID 1461; also: nearly all actives have a fitted effect of over 50% in size
Tau ThT inhib: inhibitors of human tau fibril formation, thioflavin T binding; AID 1460; Potency, µM (doses to about 57.4 µM), without a hit: at the top dose activity, negative = inhibition, usual class: inhibitors; recombinant tau K18 P301L (four-repeat tau fragment), heparin-induced fibrillization, ThT fluorescence; 2.1% of 270,000 active; also: nearly all actives have a fitted effect of over 55% in size
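Aggregation was driven by heparin (20 uM final) acting on recombinant tau […] bearing P301L in 100 mM sodium acetate pH 7; fibrils were detected with Thioflavin T.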
Tau FP inhib: tau fibrillization inhibition (FP) | P10636 | K18 P301L tau heparin fibrillization, Alexa594 FP, 6 h | Potency, µM (doses to about 57.7 µM), for the others: top-dose activity, negative = inhibition, usual class: inhibitors | 0.39% of 280,000 active | AID 1468; also: nearly all actives have a fitted effect of over 55% in size
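Quantitative HTS format: compounds meet 15 uM recombinant K18 P301L tau and Alexa 594-tau tracer in 100 mM sodium acetate pH 7; 20 uM heparin triggers fibrillization at 37 C over 6 hr; FP gives the signal.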
ALDH1A1 block: inhibitors of human aldehyde dehydrogenase 1A1. 7.3% of 220,000 active. Purified ALDH1A1, NADH fluorescence, propionaldehyde substrate. Potency, µM (top dose mostly 75.3 µM), for the others: at the top dose activity, negative = inhibition, actives largely listed as inhibitors. P00352; active = well fitted inhibition curve with a large enough effect, not every such curve was filed as active; inconclusive = small, poorly fitted or top-dose-only effect, or another doubt; inactive = no such curve, though single readings can be large or run the other way;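 also: plate controls were no enzyme wells and a reference inhibitor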
Target sequence (P00352 whole entry, looked up): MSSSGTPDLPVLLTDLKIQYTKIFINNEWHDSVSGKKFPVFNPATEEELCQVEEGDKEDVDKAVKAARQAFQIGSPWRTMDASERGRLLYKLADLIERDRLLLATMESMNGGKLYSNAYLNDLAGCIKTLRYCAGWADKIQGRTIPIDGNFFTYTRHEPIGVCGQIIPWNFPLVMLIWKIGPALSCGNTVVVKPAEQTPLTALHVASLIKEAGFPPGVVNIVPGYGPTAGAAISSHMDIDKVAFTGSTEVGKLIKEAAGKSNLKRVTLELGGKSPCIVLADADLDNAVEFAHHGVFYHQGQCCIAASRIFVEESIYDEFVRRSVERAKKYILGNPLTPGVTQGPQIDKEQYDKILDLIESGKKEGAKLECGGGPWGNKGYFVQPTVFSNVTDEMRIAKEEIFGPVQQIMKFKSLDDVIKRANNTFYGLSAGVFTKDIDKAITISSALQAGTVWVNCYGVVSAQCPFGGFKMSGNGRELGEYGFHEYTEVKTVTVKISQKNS
* = called active by the depositor; ? = inconclusive; nt = not tested or not shown; ! = a repeat was not active; [ ] = dose if it differs, or a comment. Unless noted, calls follow the shape of the dose curve; as a rule, active = well fitted curve in the direction sought with a large enough effect; inconclusive = small, poorly fitted or top-dose-only effect, or another doubt; inactive = no such curve, though single readings can be large; an effect the other way counts as inactive or inconclusive. Unless noted, % is scaled to controls: 0 for no effect and ±100 for the full control effect; potency is read from the fitted curve at half-maximal effect.

SMILES	Tau fluor cs	HPGD inh	NPSR antagonist	Tau ThT inhib	Tau FP inhib	ALDH1A1 block
Cc1ccc(S(=O)(=O)Oc2ccc(/C=C(/NC(=O)c3ccccc3)C(=O)NC(C)C(=O)O)cc2)cc1 (stereo not drawn)	?	nt	0.5%	?	-10.4%	3.98µM*
Cc1ccc(C(=O)Nc2cccc(-c3cnc4ccccc4n3)c2)cc1	-20.7%	-5.9%	?	-9.1%	-13.3%	11.5%
C/C(CC(C)(C)c1ccccc1)=N\NS(=O)(=O)c1ccccc1	-10.5%	nt	-9.7%	-6.7%	0.4%	12.6µM*
CN(C)c1ccc(C=Nc2ccc(N(C)C)cc2)cc1	?	-27.2%	?	11.2µM*	28.2µM*	2.24µM*
Cc1ccc(Sc2ccc(NC(=O)CCl)cc2)cc1C	?	?	-23.7%	?	?	2µM*
CCCCC(=O)NCc1ccc2c(c1)cc(C)n2C	-4.1%	1.12µM*	?	-5.6%	4.3%	-4.9%
Cc1ccc(S(=O)(=O)N/N=C/c2c[nH]c3ccccc23)cc1	?	nt	6.9%	?	12.2%	-5.7%
O=C1c2ccccc2-c2ccc(C(=O)N3CCOCC3)cc21	-1.3%	11.2µM*	0.2%[46.1 µM]	-7.3%	6.2%	-4.3%
CCOC(=O)C1CCCN(Cc2c(C(=O)N3CCCCC3)nc3c(C)cccn23)C1 (stereo not drawn)	2.0%	nt	1.4%	-1.4%	-2.3%	?
CCCSC1=N/C(=C\c2ccc([N+](=O)[O-])o2)C(=O)S1	?	nt	-9.9%	12.6µM*	?	14.1µM*
CCOC(=O)c1c(NC(=O)c2ccco2)sc2c1CCCCC2	-20.4%	?	?	?	-6.9%	?
CCCOc1ccc(C(=O)CCN2CCCCC2)cc1	5.8%	-20.7%	9.4%[46.1 µM]	?	-0.2%	0.0562µM*
Clc1ccc(-c2n[nH]c3c2CCC3)c(Cl)c1	-18.5%	7.08µM*	10.8%[46.1 µM]	?	-18.4%	8.9%
CC(=O)N(C)Cc1ccc(C(=O)CCl)cc1	-11.2%	nt	-1.1%	?	2.3%	0.708µM*
O=c1oc2c(O)c(O)cc3c(=O)oc4c(O)c(O)cc1c4c23	?	0.891µM*	10.5%	14.1µM*	?	-7.5%
CCOCCCn1c(=S)[nH]c2cc(C(=O)NCCOC)ccc2c1=O	-6.7%	-24.9%	-9.5%[46.1 µM]	-6.9%	5.9%	?
CCOC(=O)N1CCc2c(sc(NCc3cccc(F)c3)c2C(=O)Nc2ccc(OC)cc2OC)C1	?	nt	nt	?	-2.6%	nt
CCOc1ccc(C(c2c(O)cc(C)n(CCOC)c2=O)N2CCN(c3ccccc3F)CC2)cc1 (stereo not drawn)	6.7%	nt	nt	?	-8.6%	nt
O=C(Nc1cc(Cl)cc(Cl)c1)c1cccc(OC(F)F)c1	?	-13.8%	?	?	20µM*	-6.8%
Cc1ccc(C(=O)NC(=S)Nc2ccc(Oc3ccc(Cl)cc3)cc2)cc1	-12.0%	-9.6%	?	-13.6%	7.5%	17.8µM*
N#C/C(=C(\O)c1ccco1)c1ccccn1	5.8%	-25.5%	-0.8%[46.1 µM]	-7.7%	6.3%	25.1µM*
CC(=O)Nc1ccc(S(=O)(=O)NC2=C(N3CCN(c4ccc(F)cc4)CC3)C(=O)c3ccccc3C2=O)cc1	12.6µM*[quencher]	-23.4%	?	5.62µM*	?	7.08µM*
COC(=O)C1(C)C=C(Nc2ccc(OC)cc2)C(=O)N1c1ccc(OC)cc1 (stereo not drawn)	-5.5%	-15.8%	nt	-3.9%	-7.4%	?
COC(=O)c1c(C(=O)NCc2ccccc2)ncn1CC(O)COc1ccccc1 (stereo not drawn)	-5.5%	-8.8%	-8.8%[46.1 µM]	-4.3%	-0.9%	7.94µM*
Cc1cc(C)n2nc(N)c(N=Nc3ccc4c(c3)OCO4)c2n1	7.6%	?	-4.3%	6.7%	3.6%	4.7%
SMILES	Tau fluor cs	HPGD inh	NPSR antagonist	Tau ThT inhib	Tau FP inhib	ALDH1A1 block
CS(=O)(=O)N1CCc2cc(NC(=O)c3ccc(Cl)cc3Cl)ccc21	-14.8%	nt	-0.6%	-10.4%	8.4%	?
N#Cc1ccc(C(=O)Nc2ccc(N3CCN(C(=O)c4ccco4)CC3)cc2)c(F)c1	-16.8%	-4.3%	-15.7%[46.1 µM]	1µM*	-0.5%	-13.1%
Cc1ccc(C)c(-c2ccc(C(=O)O)o2)c1	-8.6%[126 µM]	?	nt	-17.0%[126 µM]	8.2%[126 µM]	?
Nc1sc2c(c1C(=O)NC1CCS(=O)(=O)C1)CCC2 (stereo not drawn)	-22.1%	-23.9%	-2.4%[46.1 µM]	?	?	?
O=C(NCc1ccco1)c1ccc(S(=O)(=O)N2CCOCC2)cc1	-17.3%	15.8µM*	-3.6%[46.1 µM]	?	-10.9%	15.8µM*
COc1cc(CNCc2ccccn2)ccc1OCc1ccc(Cl)cc1Cl	-13.3%	-7.2%	-0.7%[46.1 µM]	11.7%	-4.7%	-13.8%
Cc1ccc(O)c(-c2cc(-c3ccccc3F)[nH]n2)c1	?	4.47µM*	?	?	?	-2.7%
Cc1cccc(OCC(=O)N(Cc2ccc(C(C)(C)C)cc2)Cc2ccco2)c1	-14.3%	nt	nt	?	-3.9%	nt
COc1ccc(CCNC(=S)NCc2ccc(Cl)c(Cl)c2)cc1OC	?	nt	-5.0%	-5.6%	?	-5.4%
COc1ccc(-c2cc3nc(C)c(CCC(=O)N4CCN(c5cccc(Cl)c5)CC4)c(C)n3n2)c(OC)c1	-20.2%	nt	nt	?	5.6%	nt
CCCCOc1cccc(C(=O)NC(=S)Nc2cccc(C(F)(F)F)c2)c1	-18.3%	-21.1%	-33.1%	-14.8%	-8.7%	8.91µM*
CCN1C(=O)[C@H]2[C@H]3[C@H](O)[C@H](O)C/C(=N/O[C@@H](C)CN4CCCc5nc(C)c(C)cc54)[C@@H]3CC[C@@H]2C1=O	-3.9%[11.6 µM]	nt	nt	-1.3%[11.5 µM]	-0.7%[11.6 µM]	-6.1%[13.5 µM]
COc1ccc(-c2cc(C(=O)OCC(=O)c3cccc(OC)c3)c3cccc(Cl)c3n2)cc1	-12.6%	nt	nt	-1.0%	?	nt
CC1=C/C(=N/O)C([C@H]2C=C(C)CC(C)(C)[C@@H]2O)C(C)(C)C1 (stereo partly drawn)	nt	-4.8%	nt	nt	nt	6.7%[13.5 µM]
NNC(=O)c1ccc(-c2cccc([N+](=O)[O-])c2)o1	-7.2%	nt	-18.2%	?	9.6%	7.08µM*
CCOc1ccccc1-c1c2cc(O)c(=O)cc-2oc2cc(O)c(O)cc12	17.2%	17.8µM*	-12.8%	?	14.1µM*	20µM*
O=C(Nc1cccc(Cl)c1Cl)c1cc(S(=O)(=O)N2CCCCC2)ccc1F	-8.2%	nt	nt	2.6%	-7.6%	nt
COc1ccc(C)cc1NCc1nnc2n1CCCCC2	-2.7%	nt	nt	-5.5%	0.1%	nt
CN(C)c1ccc(/C=N/NC(=O)c2cccc(C(=O)N/N=C/c3ccc(N(C)C)cc3)n2)cc1	-3.4%	nt	-6.3%	-16.0%	10.5%	2.0%
O=C(c1ccccc1)N1CCCCC(Sc2nnnn2-c2ccccc2)C1=O (stereo not drawn)	-10.5%	-10.8%	-8.2%[46.1 µM]	-4.4%	-2.1%	3.55µM*
Cc1ccc(NC(=O)Cn2cccc2)c(C)c1	-1.0%	2.24µM*	-1.5%[46.1 µM]	-5.7%	6.4%	-0.9%
S=C(NCCc1ccccc1)NCCc1ccccc1	-12.5%	-1.9%	4.0%	-3.1%	-5.3%	-6.7%

Source: PubChem BioAssay
